{"source": "the OligoGym collection"}
{"biological_target": "EPDR1", "test": "pooled miR-30 sensor sort-seq; sequence = guide strand", "details": "shRNA"}
{"sequence": "TAGAGGAATAATTACTTCCTAT", "sensor-assay potency score (higher = more potent)": -0.811}
{"sequence": "TCTAGCTGACTTTCTGTCCGAC", "sensor-assay potency score (higher = more potent)": -0.0561}
{"sequence": "TAGGATCTAGCTGACTTTCTGT", "sensor-assay potency score (higher = more potent)": 0.667}
{"sequence": "TATCACACTGTAGTTTATGGTA", "sensor-assay potency score (higher = more potent)": -0.596}
{"sequence": "TACGAGGGAACTCTAGTCCTGG", "sensor-assay potency score (higher = more potent)": -0.607}
{"sequence": "TCAATCTGAAACATCACTCCAT", "sensor-assay potency score (higher = more potent)": 1.13}
{"sequence": "TTAGGAGACAATAGTCTCCTGA", "sensor-assay potency score (higher = more potent)": -0.95}
{"sequence": "TAGCATTCACATCTTGACTAGT", "sensor-assay potency score (higher = more potent)": 0.0481}
{"sequence": "TAGGATTCTCTAAACTGCCTTG", "sensor-assay potency score (higher = more potent)": -0.223}
{"biological_target": "EPGN", "test": "pooled miR-30 sensor sort-seq; sequence = guide strand", "details": "shRNA"}
{"sequence": "TTTCATAAGAATCCACAGCATA", "sensor-assay potency score (higher = more potent)": -0.859}
{"sequence": "TAACCAGTAAAACACCTGCAGA", "sensor-assay potency score (higher = more potent)": -1.05}
{"sequence": "TTTCTCTAGCTCATGGTGGAAT", "sensor-assay potency score (higher = more potent)": -1.09}
{"sequence": "TTCTATGTTGTCAGCTTGCTGG", "sensor-assay potency score (higher = more potent)": -0.845}
{"sequence": "TAATAGTAATCCAACACCAATC", "sensor-assay potency score (higher = more potent)": -1.34}
{"sequence": "TAAGAATCCACAGCATATGAAG", "sensor-assay potency score (higher = more potent)": -1.16}
{"sequence": "TTGGAGGTGTTACAGTCACGGC", "sensor-assay potency score (higher = more potent)": -1.5}
{"sequence": "TGCAGTAACTGTTATGATCTTC", "sensor-assay potency score (higher = more potent)": -0.113}
{"sequence": "ATAACCAGTAAAACACCTGCAG", "sensor-assay potency score (higher = more potent)": -0.113}
{"sequence": "AACCACTTAATAGTAATCCAAC", "sensor-assay potency score (higher = more potent)": -1.22}
{"sequence": "TATGTTGTCAGCTTGCTGGGCT", "sensor-assay potency score (higher = more potent)": 0.572}
{"sequence": "TTGAATAAAAGATAGACTGATA", "sensor-assay potency score (higher = more potent)": -0.413}
{"biological_target": "EPHA6", "test": "pooled miR-30 sensor sort-seq; sequence = guide strand", "details": "shRNA"}
{"sequence": "TTCCATTACATTACATACCTGG", "sensor-assay potency score (higher = more potent)": 0.0947}
{"sequence": "TTGGCTTGAATTTAATTCCGTG", "sensor-assay potency score (higher = more potent)": 0.00331}
{"sequence": "TTACAGATTACACTGTATGTGA", "sensor-assay potency score (higher = more potent)": 0.175}
{"sequence": "TTTCTTACAGATTACACTGTAT", "sensor-assay potency score (higher = more potent)": -0.425}
{"sequence": "TTCAGCTCGGAAATAACCCTTT", "sensor-assay potency score (higher = more potent)": -0.23}
{"sequence": "TATCAAGCAACACAACTTGGTT", "sensor-assay potency score (higher = more potent)": -0.642}
{"sequence": "ATTTCTTGTAGAAAACACGGAC", "sensor-assay potency score (higher = more potent)": -0.586}
{"sequence": "TGTATCAAGCAACACAACTTGG", "sensor-assay potency score (higher = more potent)": -0.401}
{"sequence": "TTTTCTGAGCTGCATCACGGGA", "sensor-assay potency score (higher = more potent)": -0.977}
{"sequence": "TACAGTTGTTGTATCAAGCAAC", "sensor-assay potency score (higher = more potent)": 0.0165}
{"sequence": "TTTCTGACTGTAGCCACTGTAT", "sensor-assay potency score (higher = more potent)": -1.06}
{"biological_target": "EPHA8", "test": "pooled miR-30 sensor sort-seq; sequence = guide strand", "details": "shRNA"}
{"sequence": "TCTCGTAGTACTTGATCTCATA", "sensor-assay potency score (higher = more potent)": -1.09}
{"sequence": "ATTTTCTCGATGTGGATCCTAG", "sensor-assay potency score (higher = more potent)": -0.272}
{"sequence": "TGCATGATGGTGAACTGCCCGT", "sensor-assay potency score (higher = more potent)": -1.1}
{"sequence": "TTGATCTCAGCATAGACGCGCC", "sensor-assay potency score (higher = more potent)": -0.595}
{"sequence": "TGATAGTGCATCTTCTCCTCGT", "sensor-assay potency score (higher = more potent)": 0.0465}
{"sequence": "TAGCCGGCACTGCACACGCATT", "sensor-assay potency score (higher = more potent)": -1.71}
{"sequence": "TGCATCTTCTCCTCGTCCGAGT", "sensor-assay potency score (higher = more potent)": -1.08}
{"sequence": "TTTGAGGAACTGGCTTTCTTGT", "sensor-assay potency score (higher = more potent)": -1.09}
